# Sampled rows, rich in hits. Any-hit rate of the full collection: about 7.3%.
# Tau fluor cs: Counterscreen qHTS for Inhibitors of Tau Fibril Formation, Fluorescence Polarization | tau K18 P301L Alexa594 fluorescence, heparin fibrillization | Potency, µM (series often up to 57.7 µM), inactives show top-dose activity change, negative = decrease | 0.93% of 280,000 active; further: nearly all actives have a fitted effect of over 55% in size
#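 Human K18 P301L tau (15 uM unlabeled plus 0.24 uM Alexa 594-labeled, final) in 100 mM sodium acetate pH 7 was mixed with compound and 20 uM heparin and incubated 6 hr at 37 C.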
# VP16 counter: VP16 counterscreen qHTS for inhibitors of ROR gamma transcriptional activity; 3.5% of 310,000 active; AID 2546, 2010; Potency, µM (highest dose often 53.6 µM), for inactives: top-dose activity, negative = inhibition, hits mostly inhibitors; Drosophila S2 Gal4-VP16 UAS-luciferase, luminescence, 20 h;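 further: Gal4-VP16 expression switched on by copper sulfate through the metallothionein promoter; nearly all actives have a fitted effect of over 50% in size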
# Tau FP inhib: qHTS for Inhibitors of Tau Fibril Formation, Fluorescence Polarization; Microtubule-associated protein tau (Homo sapiens), P10636; AID 1468, 2008; 0.39% of 280,000 active; K18 P301L tau heparin fibrillization, Alexa594 FP, 6 h; Potency, µM (doses to about 57.7 µM), without a hit: top-dose activity, negative = inhibition, usual class: inhibitors; further: nearly all actives have a fitted effect of over 55% in size
# Target sequence (P10636 561-689 P618L limits assumed): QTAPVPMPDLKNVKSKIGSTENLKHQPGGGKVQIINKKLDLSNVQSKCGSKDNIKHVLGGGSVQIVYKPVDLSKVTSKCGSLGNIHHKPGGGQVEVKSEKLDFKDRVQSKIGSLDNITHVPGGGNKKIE
#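 Quantitative HTS format: compounds meet 15 uM recombinant K18 P301L tau and Alexa 594-tau tracer in 100 mM sodium acetate pH 7; 20 uM heparin triggers fibrillization at 37 C over 6 hr; FP gives the signal.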
# Tau fibril ThT: qHTS for Inhibitors of Tau Fibril Formation, Thioflavin T Binding; Microtubule-associated protein tau (Homo sapiens), P10636; recombinant tau K18 P301L (four-repeat tau fragment), heparin-induced fibrillization, ThT fluorescence; Potency, µM (top dose mostly 57.4 µM), without a hit: at the top dose activity, negative = inhibition, usual class: inhibitors; 2.1% of 270,000 active; AID 1460, 2008; further: nearly all actives have a fitted effect of over 55% in size
#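 Recombinant human tau K18 fragment […] carrying P301L, 15 uM unlabeled plus 0.24 uM Alexa 594-labeled, was fibrillized with 20 uM heparin in 100 mM sodium acetate pH 7 for 6 hr at 37 C; 30 uM ThT fluorescence read after 1 hr.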
# RORg inh: qHTS for inhibitors of ROR gamma transcriptional activity. Nuclear receptor ROR-gamma (Mus musculus), P51450. Drosophila S2 Gal4-RORgamma UAS-luciferase reporter, 20 h. Potency, µM (highest dose often 53.6 µM), for the others: top-dose activity change, negative = inhibition, actives largely listed as inhibitors. 5.4% of 310,000 active; further: nearly all actives have a fitted effect of over 60% in size
# Target sequence (P51450 whole entry, looked up, the tested form may be a part): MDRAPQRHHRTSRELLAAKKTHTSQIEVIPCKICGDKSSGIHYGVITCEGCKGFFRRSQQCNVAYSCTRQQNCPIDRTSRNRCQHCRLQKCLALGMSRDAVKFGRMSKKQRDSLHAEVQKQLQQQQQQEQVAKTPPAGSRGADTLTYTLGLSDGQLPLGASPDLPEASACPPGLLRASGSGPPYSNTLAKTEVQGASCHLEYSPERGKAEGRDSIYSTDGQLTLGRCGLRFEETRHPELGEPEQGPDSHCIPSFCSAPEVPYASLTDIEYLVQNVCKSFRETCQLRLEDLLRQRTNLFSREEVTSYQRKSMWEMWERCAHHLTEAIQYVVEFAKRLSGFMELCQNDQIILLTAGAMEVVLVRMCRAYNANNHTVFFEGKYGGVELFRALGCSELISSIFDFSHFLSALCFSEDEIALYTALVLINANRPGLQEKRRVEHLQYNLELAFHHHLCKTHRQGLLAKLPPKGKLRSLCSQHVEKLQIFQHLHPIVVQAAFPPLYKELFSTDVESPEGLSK
#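 Stable Schneider cell line, Gal4 DNA-binding domain fused to ROR gamma, UAS-luciferase. Cmpd 1 hr RT → CuSO4 700 uM final → 20 hr RT → luciferase reagent 10 min → luminescence.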
# * marks the source's active call; other numbers are inactive results; ? = inconclusive; / = no result given; ! = not active in a repeat; [ ] = remark or other dose. The call rests on the fitted dose curve; in most records, active means well fitted curve in the direction sought with a large enough effect; inconclusive means small, poorly fitted or top-dose-only effect, or another doubt; inactive means no such curve, though single readings can be large; an effect the other way counts as inactive or inconclusive. On the % scale 0 is the no-effect control and ±100 the full control effect; potency means the concentration at half of the fitted maximal effect.
SMILES,Tau fluor cs,VP16 counter,Tau FP inhib,Tau fibril ThT,RORg inh
CCOC(=O)N/N=C/c1cccc(Cl)c1Cl,6%,-7%,1%,-4%,30%
CCN1CCc2c(sc(NC(=O)CSc3ccccc3)c2-c2nc3ccccc3s2)C1,-6%,/,-7%,-10%,/
CN1C=CC(=C2C(=O)c3ccccc3C2=O)C=C1,6%,?,6%,-17%,?
CC(C)(C)c1ccc(C(=O)NC(=S)NCC2CCCO2)cc1 (centres undefined),-19%,5.6µM*,-3%,-17%,2.2µM*
CCOCCc1nnc(NC(=O)CCS(=O)(=O)c2ccccc2)s1,/,1%,/,/,3%
O=C1C(Br)=Cc2cccc3cccc1c23,?,-6%,-5%,?,-5%
Oc1[nH]c2c(Cl)cc(Cl)cc2c1N=NC(=S)NCC1CCCO1 (centres undefined),?,1.1µM*,?,?,1.3µM*
COc1ccc(S(=O)(=O)N2CCOc3ccccc32)cc1,/,7%,/,/,0%
O=C(Nc1ccccc1NC(=O)c1csnn1)c1csnn1,-11%,-6%,-4%,-9%,-43%
O=C1c2ccccc2C(=O)C12OC2c1ccc(Cl)cc1Cl (centres undefined),?,?,?,10µM*,10µM*
N#CC1=C(N)SC(N)=C(C#N)C1C1C=CCCC1 (centres undefined),-7%,?,-2%,-8%,?
Cc1nc(N=Nc2cc([N+](=O)[O-])ccc2Cl)c(COP(=O)(O)O)c(C=O)c1O,/,0%,/,/,-24%
COc1cc(OC)cc(C(=O)Oc2ccc(/C=N/Nc3nc4ccccc4s3)cc2OC)c1,10µM*[quencher],-23%,1%,?,10µM*
O=C1CC(c2ccccc2)Cc2[nH]c(=O)c(-c3nc(-c4ccc(Cl)c(Cl)c4)cs3)cc21 (centres undefined),-29%,/,-6%,-13%,/
CC1CCN(S(=O)(=O)c2cn(CC(=O)Nc3ccc(F)c(Cl)c3)c(=O)c3ccccc23)CC1,?,/,10µM*,-7%,/
CCc1cccc(NC(=O)C(Cc2ccccc2)NS(=O)(=O)c2ccc3c(c2)c(=O)n(C)c(=O)n3C)c1 (centres undefined),-22%,/,-9%,1%,/
C=CCOc1cccc(/C=C2\C(=O)N(Cc3ccc(C)cc3)C(C)=C2C(=O)OC)c1,-17%,?,-13%,?,2%
OC[C@@H]1[C@@H](c2ccc(F)cc2)C(c2cccc(Cl)c2)=NN1c1ccccc1,40µM*[quencher],?,4%[81.3 µM],?,30%
Cc1cccc(C2NC(=O)c3c(sc(C)c3C)N2)c1O (centres undefined),-14%,-12%,-10%,16µM*,-1%
N#C/C(=N\Nc1cccc(Cl)c1)C(=O)c1ccccc1,?,?,11%,10µM*,25%
Cc1ccc(NC(=S)NCC(C)C)cc1,6%,11µM*,-1%,10%,10µM*
O=C(Nc1ccncc1)Nc1cccc(C(F)(F)F)c1,/,-22%,/,/,?
COc1cc(NC(=O)N2CCC3(CC2)Nc2cc(F)ccc2-n2cccc23)cc(OC)c1OC,13µM*[quencher],/,?,-11%,/
CCN(CC)c1ccc(/C=N/NC(=O)c2nnn(-c3nonc3N)c2-c2ccc(C)cc2)cc1,/,?,/,/,13µM*
Cc1ccc2nc(N(Cc3cccnc3)C(=O)C3COc4ccccc4O3)sc2c1 (centres undefined),-6%,/,-3%,-11%,/
SMILES,Tau fluor cs,VP16 counter,Tau FP inhib,Tau fibril ThT,RORg inh
O=C(CC(=O)c1ccccc1)Nc1cc(C(F)(F)F)ccc1Cl,1%,?,2%,2%,?
CCOC(=O)c1c(NC(=O)c2cc(OC)c(OC)c(OC)c2)sc2c1CCCC2,-3%,/,-1%,1%,/
Cc1ccc2nc(-c3cccs3)c(Nc3ccc4c(c3)OCCO4)n2c1,?,/,11%,?,/
O=C(NCc1ccc(Cl)cc1)C(=O)c1c[nH]c2ccccc12,-8%,-2%,-5%,4%,16%
CCCNC(=S)Nc1ccc(Br)cc1,-13%,?,-1%,-10%,11µM*
Cc1ccccc1Nc1nc(NCc2ccco2)c2ccccc2n1,?,-3%[10 µM],13%,?,?
CCc1ccc(CSc2nccn2-c2ccccc2)cc1,-2%,-28%,-10%,-11%,8.9µM*
COc1cc(SC)ccc1C(=O)Nc1ncc(Cl)cc1Cl,0%,?,-3%,?,18%
FC(F)(F)c1ccccc1NC(=S)N1CCN(c2ncccn2)CC1,-1%,-10%,-1%,-6%,13µM*
Cc1ccc(N2NC(C)(c3cccs3)NC2=S)cc1 (centres undefined),?,6%,-8%,16µM*,-34%
COc1cc(O)c2c(c1)oc(=O)c1c3cc(O)c(O)cc3oc21,/,?,/,/,13µM*!
C=CCn1c(=S)[nH]c2scc(-c3cccs3)c2c1=O,-18%,0.79µM*,4%,?,0.63µM*
O=S(=O)(NC(=S)NC1CCCCC1)c1ccc(Cl)cc1,-12%,5.6µM*,-7%,-15%,2.2µM*
O=C(NCCc1ccc(Cl)cc1)c1cc(-c2ccccn2)nc2ccccc12,/,?,/,/,11µM*
CN1CCN(c2ncc3nc(-c4ccccc4)c(=O)n(C4CC4)c3n2)CC1,/,4%,/,/,-6%
Clc1ccccc1/C=N/NC1=Nc2cccc3cccc1c23,-28%,?,3%,2µM*,0.28µM*
CC(C)c1ccc(Nc2cc(C(=O)NCCc3ccccc3)c3ccccc3n2)cc1,?,/,1%,1%,/
Cc1ccc(/C=C2\SC(=S)N(CCC(=O)NNC(=O)c3ccccc3O)C2=O)cc1,/,-5%,/,/,0%
Cc1ccc2c(=O)cc(C(=O)Nc3ccc(S(=O)(=O)N(C)c4ccccc4)cc3)oc2c1C,?,/,-23%,-15%,/
Nc1ccc(-c2cc(-c3cccc(N)c3)nc(-c3ccccc3)n2)cc1,3.5µM*[quencher],-20%,1%,?,?
O=C(Nc1ccccc1C(=O)N/N=C/c1ccc(F)cc1)c1ccccc1Br,?,?,?,-5%,10µM*
Cc1nnc(NC(=O)c2ccc(S(=O)(=O)N3CCc4ccccc4C3)cc2)o1,-2%,5µM*,10%,0%,1.3µM*
COC(=O)/C(=N\Nc1ccc(Cl)cc1)Sc1nnc(-c2ccc(OC)cc2)n1C,-12%,?,?,-13%,5.6µM*
CCOC(=O)/C(=N/Nc1ccccc1)Sc1nnnn1-c1ccc(C)cc1,2%,-7%,0%,-1%,?

# Assay outcomes from PubChem.
